From PubChem
MEP2-GFP yeast: yeast TOR pathway MEP2-GFP modulation; GFP response vs DMSO, % at 10 µM; actives 0.51% (n = 330,000); S. cerevisiae MEP2-GFP strain, flow cytometry GFP, 3 h; 100% = DMSO control level;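 active means GFP response versus DMSO above a set limit, roughly screen mean plus 3 SD, cut at about 180% in these data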;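 further: median GFP fluorescence of the barcode-gated MEP2-GFP cells per well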
AGP1 TOR yeast: yeast TOR pathway AGP1-GFP modulation. S. cerevisiae AGP1-GFP multiplex flow cytometry, 3 h; GFP as percent of DMSO wells. GFP response vs DMSO, % at 10 µM. actives 0.02% (n = 320,000);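 active means GFP response relative to DMSO above a set limit, near screen average plus 3 SD, cut at about 150% in these data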;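 further: median GFP channel fluorescence of the gated AGP1 strain per well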
CIT2-GFP yeast: yeast TOR pathway CIT2-GFP modulation; S. cerevisiae CIT2-GFP strain, flow cytometry, 3 h; 100 means same as DMSO wells; GFP response vs DMSO, % at 10 µM; actives 0.065% (n = 320,000);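 active means GFP response relative to DMSO above a set limit, near the screen mean plus 3 SD, cut at about 150% in these data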;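 further: ratio of well median GFP fluorescence to mean of DMSO wells on the plate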
LAP4 TOR yeast: alters LAP4-GFP fluorescence in TOR pathway yeast screen; GFP response vs DMSO, % at 10 µM; actives 0.34% (n = 320,000); S. cerevisiae LAP4-GFP multiplex, flow cytometry GFP, 3 h; median GFP as percent of DMSO wells;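 active means GFP response vs DMSO above a set limit, about the screen mean plus 3 SD, cut at about 150% in these data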
RPL19A-GFP yeast: alters RPL19A-GFP fluorescence in TOR pathway yeast screen | S. cerevisiae RPL19A-GFP strain, flow cytometry, 3 h; stronger effect = lower value | percent response vs DMSO, % at 10 µM | actives 0.3% (n = 330,000);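 active means percent response vs DMSO below 50%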;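 further: median channel GFP fluorescence of the barcoded RPL19A-GFP strain; lower means less RPL19A-GFP as with rapamycin TOR inhibition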
LAP4 cherry2: second confirmation of modulators of TOR reporter LAP4-GFP in yeast; shares compounds with LAP4 TOR yeast; S. cerevisiae LAP4-GFP strain, flow cytometry GFP, 3 h; GFP response vs DMSO, % at 10 µM; actives 20% (n = 590); AID 2621;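 active means GFP signal as percent of the solvent control above about 150%, meaning raised reporter expression, limit read from the data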
MEP2-GFP pick2: yeast MEP2-GFP modulation, second cherry pick | shares compounds with LAP4 TOR yeast | S. cerevisiae MEP2-GFP strain, flow cytometry GFP, 3 h | GFP response vs DMSO, % at 10 µM | actives 10% (n = 590) | AID 2622;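 active means GFP signal above 150% of the solvent control wells, that is a rise of more than half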;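 further: median channel GFP fluorescence of all gated yeast cells per well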
RPL19A GFP CP2: yeast RPL19A-GFP TOR reporter modulation, second cherry pick. GFP response vs DMSO, % at 10 µM. S. cerevisiae RPL19A-GFP strain, flow cytometry GFP, 3 h; stronger effect = lower value; 100% means same as DMSO wells. shares compounds with LAP4 TOR yeast. actives 3% (n = 590);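 active means under 65% GFP response relative to DMSO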;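 further: median GFP channel fluorescence per well over the all cells gate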
CIT2-GFP pick2: second confirmation of modulators of TOR reporter CIT2-GFP in yeast; S. cerevisiae CIT2-GFP strain, flow cytometry GFP, 3 h; DMSO control wells read 100%; actives 8% (n = 590); GFP response vs DMSO, % at 10 µM; shares compounds with LAP4 TOR yeast;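 active means GFP response vs DMSO above about 150%, limit read from the data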;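 further: median green fluorescence per well over all gated yeast cells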
AGP1 GFP CP2: reconfirmed modulator of AGP1-GFP TOR reporter in yeast; shares compounds with LAP4 TOR yeast; S. cerevisiae AGP1-GFP strain, flow cytometry GFP, 3 h; percent response vs DMSO, % at 10 µM; 590 tested, under 10 active;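 active means over 150 percent of DMSO response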;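 further: median GFP channel fluorescence over all cells without mother daughter split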
Yeast autofluor: yeast s288c autofluorescence artifact, counter-screen | shares compounds with LAP4 TOR yeast | S. cerevisiae s288c, 520 nm autofluorescence, flow cytometry, 3 h; stronger effect = higher value; zero means same as solvent-only cells | fluorescence change (kMESF span) at 33 µM | 610 tested, under 10 active | AID 2757;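 active means fluorescence span over the dose series, or activity score, above about 33, limit read from the data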
Yeast autofl DR: TOR screen hit shows autofluorescence in yeast s288c; 110 tested, under 10 active; S. cerevisiae s288c parental, compound autofluorescence, flow cytometry, 3 h; fluorescence change (span) at 33 µM; shares compounds with LAP4 TOR yeast;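 active means fluorescence change span, or the activity score built from it, above 25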
TORC1 bypass: compounds blocking wildtype yeast growth but not TORC1 bypass cells. shares compounds with LAP4 TOR yeast. S. cerevisiae BY4741 spot growth rating, 48-72 h; stronger effect = lower value. growth rating (0-3) at 30 µM. 120 tested, under 10 active;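 active means growth rating at most 1 for wild type yeast while the TORC1 bypass strain still grows fully, rated 3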
Hits are given with their value; i = inactive; ? = inconclusive; nt = not tested or not shown. Rows were chosen to be rich in hits. Some 0.89% of all compounds tested hit in one or more screens of this group.

SMILES	MEP2-GFP yeast	AGP1 TOR yeast	CIT2-GFP yeast	LAP4 TOR yeast	RPL19A-GFP yeast	LAP4 cherry2	MEP2-GFP pick2	RPL19A GFP CP2	CIT2-GFP pick2	AGP1 GFP CP2	Yeast autofluor	others
On1ccccc1=S	i	i	i	259.8	i	180.8	i	i	i	i	i
CCCCCCSc1ccc(-c2nc3ccccn3c2NCCCC)cc1	i	i	i	161	i	i	i	i	i	i	nt
CC(=O)c1ccc(N2CCN(C(=O)c3ccc(Br)cc3)CC2)c(F)c1	i	i	i	162	i	nt	nt	nt	nt	nt	i	Yeast autofl DR=i;TORC1 bypass=i
C=CCn1c(=O)c(C#N)cc2c(=O)n3ccccc3nc21	i	i	i	i	i	nt	nt	nt	nt	nt	nt
O=C1C=CC(=O)N1c1ccc(Sc2ccc([N+](=O)[O-])cc2)cc1	i	i	i	162	i	nt	nt	nt	nt	nt	i
CNc1sc(C(=O)c2cccs2)c(N)c1-c1nc2ccccc2s1	i	?	i	i	i	nt	nt	nt	nt	nt	nt
O=C(Nc1ccc(Cl)cc1Cl)c1cccc(N2C(=O)C=CC2=O)c1	i	i	i	183.7	i	nt	nt	nt	nt	nt	i
Cc1cccc2c1NC(=O)/C2=C\C(=O)c1cccs1	i	i	i	185.3	i	nt	nt	nt	nt	nt	i
O=C(CSc1nc2scc(-c3ccccc3)c2c(=O)[nH]1)N1CCCCC1	i	i	i	i	i	nt	nt	nt	nt	nt	nt
O=C(NCCN1CCCC1)c1ccc(Cn2c(=S)[nH]c3cc4c(cc3c2=O)OCO4)cc1	i	i	i	153	i	i	i	i	i	i	nt
Cc1ccc(N2C(=O)CC(Sc3ncn[nH]3)C2=O)cc1C (stereo not given)	i	i	i	151	i	nt	nt	nt	nt	nt	i
CN(O)/C=C1\C(=O)Nc2ccccc21	i	nt	i	i	i	nt	nt	nt	nt	nt	nt
O=C(NCc1ccncc1)Nc1cc(Cl)ccc1Cl	i	i	i	i	i	nt	nt	nt	nt	nt	nt
COc1cccc2c(=O)c(C(=O)NCc3cccs3)c[nH]c12	i	i	i	i	i	i	i	i	i	i	i
CCOC(=O)c1cc2c(=O)n3cccc(C)c3nc2n(CCCOC)c1=NC(=O)c1cccnc1	i	i	i	i	i	nt	nt	nt	nt	nt	nt
CC1CC(C)CN(C(=O)COC(=O)CCC(=O)c2cccs2)C1 (stereo not given)	i	i	i	165	i	i	i	i	i	i	nt
CCCn1c(C)cc(C(=O)CN2C(=O)c3ccccc3C2=O)c1C	i	i	i	i	i	i	i	i	i	i	nt
COc1ccc(-c2cc(-c3n[nH]c(=S)n3-c3ccccc3OC)[nH]n2)cc1	i	i	i	i	i	nt	nt	nt	nt	nt	nt
C=CCC1(O)CC(c2ccco2)NC(c2ccco2)C1CCC (stereo not given)	i	i	i	i	i	nt	nt	nt	nt	nt	nt
CC1=NN(c2ccccc2)C(=O)/C1=C\c1c(C)[nH]n(-c2ccccc2)c1=O	i	i	i	i	i	i	i	i	i	i	nt
COC(=O)c1sccc1NC(=O)c1ccccc1Br	i	i	i	i	i	nt	nt	nt	nt	nt	nt
Cc1ccccc1[C@]1(C)ON(c2ccccc2C(F)(F)F)C1=O	i	i	i	i	i	i	i	i	i	i	i
CCCOc1ccc(-c2c(C(=O)N/N=C/C3CC=CCC3)nnn2-c2nonc2N)cc1 (stereo not given)	i	i	i	i	i	nt	nt	nt	nt	nt	nt
Cc1cc(C)c(OCC(=O)Nc2nc(-c3ccccn3)cs2)c(C)c1	i	i	i	153	i	nt	nt	nt	nt	nt	i
O=C1C=CC(=O)N1c1ccc(OC(F)F)cc1	i	i	i	152.4	i	205.8	i	i	i	i	i
SMILES	MEP2-GFP yeast	AGP1 TOR yeast	CIT2-GFP yeast	LAP4 TOR yeast	RPL19A-GFP yeast	LAP4 cherry2	MEP2-GFP pick2	RPL19A GFP CP2	CIT2-GFP pick2	AGP1 GFP CP2	Yeast autofluor	others
CCOc1ccc(N2C(=O)CN=C2Nc2ccccc2Cl)cc1	i	i	i	i	i	nt	nt	nt	nt	nt	nt
COc1ccc2c(C(F)(F)F)cc(=O)oc2c1C	i	i	i	i	i	nt	nt	nt	nt	nt	nt
COc1ccccc1NC(=O)c1cc(=O)[nH]c2ccccc12	i	i	i	i	i	nt	nt	nt	nt	nt	nt
Cc1ccc(Sc2ncnc3onc(C)c23)cc1	i	i	i	i	i	nt	nt	nt	nt	nt	nt
O=C(Nc1nc2ccc(F)cc2s1)c1ccccn1	i	i	i	178	i	nt	nt	nt	nt	nt	i
Cc1ccc(C2=NOC(=O)/C2=C\c2ccc(C)o2)cc1	i	i	i	203	i	nt	nt	nt	nt	nt	i	Yeast autofl DR=i;TORC1 bypass=i
O=C(/C=C/c1ccccc1Cl)c1ccccc(=O)c1O	i	i	i	i	i	162	222	i	i	i	i
CCOC(=O)C1CCN(c2cc(=O)n(C3CCCCC3)c(=O)[nH]2)CC1	i	i	i	i	i	nt	nt	nt	nt	nt	nt
CC(=O)NC1CC2CCCC(C1)N2S(=O)(=O)c1ccccc1 (stereo not given)	i	i	i	i	i	nt	nt	nt	nt	nt	nt
c1ccc(-c2csc(Nc3cccnc3)n2)nc1	i	i	i	i	i	i	i	i	i	i	i
O=C(/C=C/c1ccccn1)c1cc(Br)ccc1O	i	i	i	212.3	i	nt	nt	nt	nt	nt	i
Cc1onc(-c2ccccc2)c1CNS(=O)(=O)c1cccc(Cl)c1	i	i	i	i	i	nt	nt	nt	nt	nt	nt
CCOC(=O)CNC(=O)c1cc(OC)cc(OC)c1	i	i	i	i	i	nt	nt	nt	nt	nt	nt
O=C(COc1ccc(Br)cc1CO)N1CCCc2ccccc21	i	i	i	i	i	nt	nt	nt	nt	nt	nt
